Among the data in PubChem BioAssay are composite z-score and z-score values, retold here.

Test [1] in a line: binders of probe aFSTL3 on microarray, primary screen, stem cell growth factor project, biochemical, small-molecule microarray, fluorescence 635/667 (AID 1064).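 Also: measures binding of the biotinylated anti-FSTL3 antibody to printed compounds.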 The note with it: higher = more signal.
A short description of test [2]: binders from COS7 lysate, DM2A8 probe, primary screen, torsin A project, cell lysate, small-molecule microarray, fluorescence 635/667 (AID 1065). The note with it: higher = more signal, COS7 lysate expressing mutant human TOR1A.
Test [3] in a line: binders of probe aFGF2 on microarray, primary screen, stem cell growth factor project, biochemical, small-molecule microarray, fluorescence 635/667 (AID 1067).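 Also: measures binding of biotinylated aFGF2 protein to printed compounds on slides; z-score merges feature fluorescence and signal-to-noise across triplicate slides.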 The conditions noted are these: higher = more signal.
Test [4] in a line: binders of probe aFGF10 on microarray, primary screen, stem cell growth factor project, biochemical, small-molecule microarray, fluorescence 635/667 (AID 1071).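 Also: score merges 667 nm spot intensity and signal to noise from triplicate slides.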 The note with it: higher = more signal.
The target of test [5] is Neurogenic locus notch homolog protein 2 (Homo sapiens) (UniProt Q04721). The experiment in a line: Notch2 binders on small-molecule microarrays, primary screen, biochemical, small-molecule microarray, 635 nm fluorescence, stem cell growth factors (AID 1073). The note with it: Notch2 binding, higher = more signal.
Chain of Neurogenic locus notch homolog protein 2 (Homo sapiens) (Q04721 whole entry, looked up, canonical isoform): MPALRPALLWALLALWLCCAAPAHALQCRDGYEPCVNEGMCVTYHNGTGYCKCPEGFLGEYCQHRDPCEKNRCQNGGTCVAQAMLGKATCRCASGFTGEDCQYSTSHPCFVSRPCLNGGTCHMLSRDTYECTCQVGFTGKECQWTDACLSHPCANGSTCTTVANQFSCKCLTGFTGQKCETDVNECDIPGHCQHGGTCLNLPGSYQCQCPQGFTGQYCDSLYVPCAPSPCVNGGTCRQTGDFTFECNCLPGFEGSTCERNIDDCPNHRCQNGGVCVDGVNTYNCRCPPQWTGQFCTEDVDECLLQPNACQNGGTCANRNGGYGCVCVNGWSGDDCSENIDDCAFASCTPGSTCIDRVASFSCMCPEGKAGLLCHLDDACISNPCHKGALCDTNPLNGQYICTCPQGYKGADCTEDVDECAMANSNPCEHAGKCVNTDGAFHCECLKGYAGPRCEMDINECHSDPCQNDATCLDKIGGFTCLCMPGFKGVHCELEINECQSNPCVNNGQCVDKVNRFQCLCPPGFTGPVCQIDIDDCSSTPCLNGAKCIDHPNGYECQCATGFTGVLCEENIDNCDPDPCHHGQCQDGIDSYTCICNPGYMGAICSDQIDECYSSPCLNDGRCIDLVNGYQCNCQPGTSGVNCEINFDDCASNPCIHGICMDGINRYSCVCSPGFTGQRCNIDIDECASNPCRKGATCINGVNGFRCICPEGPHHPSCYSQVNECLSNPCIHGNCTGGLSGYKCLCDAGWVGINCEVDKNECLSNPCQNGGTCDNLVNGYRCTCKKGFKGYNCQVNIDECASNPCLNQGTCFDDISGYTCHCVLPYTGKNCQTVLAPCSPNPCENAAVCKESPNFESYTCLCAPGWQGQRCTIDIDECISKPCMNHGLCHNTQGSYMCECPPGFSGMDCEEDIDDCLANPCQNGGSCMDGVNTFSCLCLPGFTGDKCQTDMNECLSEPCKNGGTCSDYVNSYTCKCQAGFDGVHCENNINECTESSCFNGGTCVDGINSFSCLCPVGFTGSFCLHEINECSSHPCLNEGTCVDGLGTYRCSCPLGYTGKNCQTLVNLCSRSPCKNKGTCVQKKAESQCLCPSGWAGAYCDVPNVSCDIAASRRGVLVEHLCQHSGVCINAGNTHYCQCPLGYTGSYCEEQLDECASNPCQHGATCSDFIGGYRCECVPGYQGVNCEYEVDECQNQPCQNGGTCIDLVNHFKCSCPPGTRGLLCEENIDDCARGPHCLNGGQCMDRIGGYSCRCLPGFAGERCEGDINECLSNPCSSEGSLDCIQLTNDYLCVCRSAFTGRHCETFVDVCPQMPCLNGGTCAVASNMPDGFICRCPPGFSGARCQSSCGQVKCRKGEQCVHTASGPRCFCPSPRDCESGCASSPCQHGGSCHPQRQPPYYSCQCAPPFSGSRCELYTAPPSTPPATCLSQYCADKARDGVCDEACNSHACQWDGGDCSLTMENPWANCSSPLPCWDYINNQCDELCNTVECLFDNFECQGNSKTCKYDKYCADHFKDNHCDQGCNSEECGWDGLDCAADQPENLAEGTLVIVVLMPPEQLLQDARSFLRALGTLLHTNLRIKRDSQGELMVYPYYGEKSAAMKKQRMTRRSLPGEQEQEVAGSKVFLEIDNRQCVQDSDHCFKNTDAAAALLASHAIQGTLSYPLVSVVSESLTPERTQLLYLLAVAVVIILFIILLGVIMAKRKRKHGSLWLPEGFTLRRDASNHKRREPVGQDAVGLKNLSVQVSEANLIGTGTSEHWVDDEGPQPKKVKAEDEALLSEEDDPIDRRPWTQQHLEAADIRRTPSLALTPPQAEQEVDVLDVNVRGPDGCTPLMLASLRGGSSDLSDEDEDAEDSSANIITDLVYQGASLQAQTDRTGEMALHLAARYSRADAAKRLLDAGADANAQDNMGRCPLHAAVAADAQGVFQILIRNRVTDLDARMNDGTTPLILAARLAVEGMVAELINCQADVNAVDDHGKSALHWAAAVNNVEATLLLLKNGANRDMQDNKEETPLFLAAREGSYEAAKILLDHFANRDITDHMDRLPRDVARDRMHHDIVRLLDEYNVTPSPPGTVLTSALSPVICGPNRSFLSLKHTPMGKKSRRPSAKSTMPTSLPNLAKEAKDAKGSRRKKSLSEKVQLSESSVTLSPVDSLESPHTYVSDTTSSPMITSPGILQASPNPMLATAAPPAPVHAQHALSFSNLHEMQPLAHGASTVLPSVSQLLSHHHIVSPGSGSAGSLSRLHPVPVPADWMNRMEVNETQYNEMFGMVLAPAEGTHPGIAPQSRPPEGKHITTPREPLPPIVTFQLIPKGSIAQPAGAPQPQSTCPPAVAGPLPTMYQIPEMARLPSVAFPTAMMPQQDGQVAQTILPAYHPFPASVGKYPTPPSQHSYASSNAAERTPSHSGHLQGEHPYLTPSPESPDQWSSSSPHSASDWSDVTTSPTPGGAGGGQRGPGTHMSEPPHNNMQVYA
The target in test [6] is Pro-neuregulin-1, membrane-bound isoform (Homo sapiens) (UniProt Q02297). In words: NRG1 binders on small-molecule microarrays, primary screen, psychiatric disease protein project, biochemical, small-molecule microarray, fluorescence 635/667 (AID 1075).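 Also: score combines 667 nm spot fluorescence with signal to noise.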 The note with it: NRG1 binding, 635 nm fluorescence, higher = more signal.
Chain of Pro-neuregulin-1, membrane-bound isoform (Homo sapiens) (Q02297 whole entry, looked up, the tested form may be a part, canonical isoform): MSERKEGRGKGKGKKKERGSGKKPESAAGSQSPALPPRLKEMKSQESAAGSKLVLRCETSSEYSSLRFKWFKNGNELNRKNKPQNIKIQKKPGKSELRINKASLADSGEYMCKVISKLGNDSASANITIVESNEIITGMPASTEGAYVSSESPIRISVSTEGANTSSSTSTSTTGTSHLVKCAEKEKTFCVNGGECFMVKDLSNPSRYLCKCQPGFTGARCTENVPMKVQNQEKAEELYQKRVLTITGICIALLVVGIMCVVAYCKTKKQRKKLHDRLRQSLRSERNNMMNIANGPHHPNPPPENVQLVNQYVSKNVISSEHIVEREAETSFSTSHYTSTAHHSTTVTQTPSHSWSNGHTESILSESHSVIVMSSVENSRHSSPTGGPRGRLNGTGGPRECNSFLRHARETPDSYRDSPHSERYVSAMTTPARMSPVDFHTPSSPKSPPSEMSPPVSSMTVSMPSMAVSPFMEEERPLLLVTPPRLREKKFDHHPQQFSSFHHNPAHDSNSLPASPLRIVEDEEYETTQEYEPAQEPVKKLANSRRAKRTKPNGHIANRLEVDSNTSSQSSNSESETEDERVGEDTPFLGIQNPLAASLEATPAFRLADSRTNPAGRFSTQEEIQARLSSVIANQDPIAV
Test [7] has as its system Neuregulin-1 EGF-like domain. In words: binders of neuregulin-1 EGF-like domain, primary screen, biochemical, small-molecule microarray, 635 nm fluorescence (AID 1081).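 Also: binding of the protein to compounds printed on small-molecule microarray slides.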 The conditions noted are these: small-molecule microarray binding, higher = more signal.
Test [8] in a line: FRG1 promoter luciferase signal modulators, primary screen, FRG1 inhibition for FSHD, cell-based, C2C12 myotubes, firefly/Renilla luciferase, luminescence (AID 1084). The note with it: higher = more signal, called active from +8 up or from −8 down.
Test [9] is described as follows: binders of probe aFST on microarray, primary screen, stem cell growth factor project, biochemical, small-molecule microarray, fluorescence 635/667 (AID 1086).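 Also: score merges 667 nm fluorescence with signal-to-noise of each printed compound spot.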 The conditions noted are these: higher = more signal.
A short description of test [10]: binders of probe aHhip on microarray, primary screen, stem cell growth factor project, biochemical, small-molecule microarray, fluorescence 635/667 (AID 1087).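 Also: score merges spot fluorescence at 667nm with spot signal to noise ratio.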 The conditions noted are these: higher = more signal.

Active and inactive are the calls of the source.

Consider `CC(C)N1CC=CC23O[C@@H]4C=CCCOC(=O)C4[C@H]2C(=O)N(CCCCCCO)[C@@H]3C1=O` (stereo not given in full), for which the composite z-score in test [1] was 0.487; in [2], -1.93; in [3] it was -0.141; in test [4] it was -0.671; in test [5], -1.17; in test [6], 1.2. Further, the composite z-score in test [7] was 0.896; in test [9], -0.357; in test [10], -0.236. Besides, the z-score in [8] was -0.121 (inactive).
Take `CCc1cc2c(nc1CC)CCN(CCC(C)=NOC[C@@H](O)[C@H]1O[C@@H]3OC(C)(C)O[C@@H]3[C@H]1O)C2`: the composite z-score in test [1] was -0.436; in test [2] it was 0.273; in test [3] it was -0.148; in test [4], 0.0851; in test [5], 0.191; in test [6], 0.146. Besides, the composite z-score in test [7] is 0.335; in test [9], 0.0391; in test [10], -0.0088. For the same compound, the z-score in [8] was 1.35 (inactive).
`CO[C@H]1COC(=O)[C@@H]2CCCN2C(=O)[C@@H](C)COC(=O)CC=C[C@@H]1C`: the composite z-score in test [1] is -0.553; in test [2] it was 1.69; in test [3] it was -0.118; in test [4], 0.624; in [5], 0.0761; in test [6], -0.446. In addition, the composite z-score in [7] was 0.997; in test [9], 0.107; in test [10], -0.249. Further, in test [8], the z-score was 0.36 (inactive).
As to `COc1ccc([Si](C)(C)[C@@H]2[C@@H](CC(=O)N3CCC[C@H]3CO)O[C@]3(C(=O)N(Cc4cccc(N5CCC5=O)c4)c4ccccc43)[C@H]2C)cc1`, the composite z-score in test [1] was -0.0723; in test [2], 0.461; in test [3], -0.0715; in test [4], 0.45; in test [5] it was 0.322; in [6] it was 1.51. For the same compound, the composite z-score in [7] was 1.14; in [9], -0.187; in test [10] it was 0.107. Further, in test [8], the z-score is -0.548 (inactive).
With `CC(=O)OC[C@H]1O[C@@H](ON=C(C)CCN2CCc3nc(-c4ccccc4)c(-c4ccccc4)cc3C2)[C@H](OC(C)=O)[C@@H](OC(C)=O)[C@@H]1OC(C)=O`, the composite z-score in test [1] was -0.209; in [2] it was 0.217; in test [3], -0.213; in test [4], 0.958; in [5], 1.11; in test [6], 0.817. Besides, the composite z-score in [7] came to 0.992; in [9], 0.473; in test [10], 0.21. In addition, in test [8], the z-score is 0.66 (inactive).
As to `[N-]=[N+]=Nc1ccccc1C[C@@]1(C(N)=O)N=C(c2ccc(OCCCO)cc2)O[C@@H]1c1ccccc1`, the composite z-score came out at 1.57 in [1]; 0.49 in test [2]; 0.0249 in [3]; 0.296 in test [4]; 0.975 in test [5]; 1.05 in test [6]. In addition, the results for the composite z-score in test [7], in test [9] and in test [10] were 1.16, 0.784 and -0.181, respectively. The z-score in [8] is 1.23 (inactive).
As to `CC(C)=CCCC(C)=CCON=C1[C@H]2CCn3c(=O)n(Cc4cc5c(cc4Cl)OCO5)c(=O)n3[C@H]2[C@H](O)[C@@H]2O[C@H]12`, the composite z-score in test [1] is -0.405; in test [2], 1.2; in [3], -0.0481; in [4] it was 0.262; in test [5], 0.405; in test [6], 0.0535. For the same compound, the composite z-score was 0.177 in test [7], 0.661 in [9] and -0.328 in test [10]. The z-score in [8] was 0.752 (inactive).
Consider `O=C1O[C@@H](c2ccccc2)[C@@H](c2ccccc2)N2[C@@H](c3ccc(OCCO)cc3)[C@]3(C(=O)Nc4ccccc43)[C@@H](C(=O)N3CCN(c4ncccn4)CC3)[C@H]12`, for which the composite z-score in [1] is 0.0612; in [2], 0.574; in [3] it was -0.0493; in test [4] it was 0.267; in test [5], 1.25; in test [6], 1.27. Also, the composite z-score in test [7] stood at 1.34; in test [9], 0.847; in [10], 0.106. Besides, in test [8], the z-score is -0.968 (inactive).
Turning to `C#CCCCON=C1C[C@@H](O)[C@@H](O)[C@@H]2[C@@H]3C(=O)N(c4cccc(Oc5ccccc5)c4)C(=O)[C@@H]3CC[C@@H]12`, the composite z-score in test [1] is -0.456; in test [2], -0.666; in test [3] it was -0.0296; in test [4], 0.967; in [5], 0.88; in test [6], 1.44. The composite z-score in [7] is 0.598; in test [9] it was 0.319; in test [10], -0.334. For the same compound, in test [8], the z-score was 0.407 (inactive).
As to `CC(CCN1CCc2nc(-c3ccccc3)c(-c3ccccc3)cc2C1)=NOC(C)CN1CCCCc2nc(C)c(C)cc21` (stereo not given), the composite z-score was -0.16 in test [1]; -0.0309 in [2]; -0.0398 in test [3]; 0.476 in test [4]; 0.519 in [5]; 0.657 in test [6]. The composite z-score in test [7] turned out to be 0.885; in [9] it was 0.465; in test [10], 0.115. The z-score in test [8] is 1.1 (inactive).
As to `CC(C)(C)N1C(=O)[C@H]2[C@H]3[C@H](O)[C@H](O)CC(=NOCc4ccccc4)[C@@H]3CC[C@H]2C1=O`, the composite z-score in [1] was -0.0757; in test [2], 0.581; in test [3] it was -0.0963; in [4], 0.805; in test [5] it was 1.49; in [6] it was 0.583. The composite z-score in [7] was 1.13; in test [9], 0.503; in test [10], -0.15. Moreover, the z-score in test [8] is -1.4 (inactive).
